Measured values: the supplement of paper PMC10849652
The full data set covers some 7,900 targets. This sample favours those with a hit. About 0.6% of all pairs of compound and target were hits. A number with no mark means an inactive call.

Key:
Assay in all cases: log2 fold change, soluble protein after heating vs DMSO (PISA); higher = thermal stabilisation; K562 cells, 10 uM, 30 min; active = over 0.2 and 3.5 SD of the protein, either way, in both replicates (recomputed)
erlotinib = compound: C#Cc1cccc(Nc2ncnc3cc(OCCOC)c(OCCOC)cc23)c1 [erlotinib]
Method in brief: (§1)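 K562 cells at 2×10^6 cells/mL were exposed to 10 μM compound for 30 min, then aliquots were heated for 3 min across 48°C-58°C, pooled, and extracted in PBS containing 0.5% NP-40 at 4°C. The supernatant after 21,000xg for 90 min was taken as soluble protein and measured by TMTpro 16plex LC-MS/MS with channel sums equalised. Thermal stability is reported relative to control samples, with values from duplicates. Fold changes are given on a log2 scale.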

[1] = compound: C/C(=N\NC(=O)C1=CC(=CC=C1)S(=O)(=O)N2CCOCC2)/C3=C(C=CC(=C3)Cl)O
Method in brief: as §1

[2] = compound: C1=CC(=C(C=C1Cl)C2=NC3=NC=CN=C3C(=N2)NC4=CC=NC=C4)F
Method in brief: as §1

[3] = compound: C1=CC(=CC=C1C2=NC3=C(N2)C=C(C=C3)C(=O)N)OC4=CC=C(C=C4)Cl
Method in brief: as §1

[4] = compound: C1=CC2=C(C=CC(=C2)/C=C\3/C(=O)NC(=NCC4=CC=CS4)S3)N=C1
Method in brief: as §1

[5] = compound: C1=CC2=NC=CN=C2C=C1/C=C/3\C(=O)NC(=O)S3
Method in brief: as §1

[6] = compound: C1=CC=C(C=C1)C2=NC(=C(N2)C3=CC=NC=C3)C4=CC(=C(C=C4)Cl)O
Method in brief: as §1

[7] = compound: C1=CC=C2C(=C1)C3=NNC4=CC=CC(=C43)C2=O
Method in brief: as §1

[8] = compound: C1CCN(C1)C(=O)NC2=CC=CC(=C2)NC3=NC=C(C(=N3)NCCC4=CN=CN4)Br
Method in brief: as §1

[9] = compound: C1CN(CCC1(CC2=CC=C(C=C2)Cl)N)C3=NC=NC4=C3C=CN4
Method in brief: as §1

Sequence of UniProt Q96RE7 (Q96RE7 whole entry, looked up): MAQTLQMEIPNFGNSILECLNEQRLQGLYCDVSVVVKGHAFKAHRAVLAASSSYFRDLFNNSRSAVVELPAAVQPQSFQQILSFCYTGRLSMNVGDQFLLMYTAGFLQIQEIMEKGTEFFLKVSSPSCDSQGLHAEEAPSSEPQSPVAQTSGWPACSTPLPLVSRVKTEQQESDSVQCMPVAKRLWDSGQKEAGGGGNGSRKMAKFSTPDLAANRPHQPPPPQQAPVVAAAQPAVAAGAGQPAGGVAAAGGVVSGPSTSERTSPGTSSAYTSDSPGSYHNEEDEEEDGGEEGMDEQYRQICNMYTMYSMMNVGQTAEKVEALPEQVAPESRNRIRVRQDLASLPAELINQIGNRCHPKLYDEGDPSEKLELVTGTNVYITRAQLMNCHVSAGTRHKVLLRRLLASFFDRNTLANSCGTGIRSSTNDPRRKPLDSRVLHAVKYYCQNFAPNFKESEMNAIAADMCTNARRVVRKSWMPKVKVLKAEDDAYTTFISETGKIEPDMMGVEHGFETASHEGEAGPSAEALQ
Sequence of UniProt Q9BRP4 (Q9BRP4 whole entry, looked up): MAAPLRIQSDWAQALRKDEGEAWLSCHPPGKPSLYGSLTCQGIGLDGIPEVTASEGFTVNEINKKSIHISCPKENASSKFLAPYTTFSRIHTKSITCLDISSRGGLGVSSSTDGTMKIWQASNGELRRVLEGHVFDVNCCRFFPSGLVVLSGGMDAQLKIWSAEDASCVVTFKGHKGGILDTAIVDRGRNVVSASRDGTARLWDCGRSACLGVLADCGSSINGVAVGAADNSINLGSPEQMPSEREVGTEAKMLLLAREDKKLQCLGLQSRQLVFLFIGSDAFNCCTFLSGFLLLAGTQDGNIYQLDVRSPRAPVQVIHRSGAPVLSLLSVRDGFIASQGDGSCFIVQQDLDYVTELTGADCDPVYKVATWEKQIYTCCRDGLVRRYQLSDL
Sequence of UniProt Q12968 (Q12968 whole entry, looked up): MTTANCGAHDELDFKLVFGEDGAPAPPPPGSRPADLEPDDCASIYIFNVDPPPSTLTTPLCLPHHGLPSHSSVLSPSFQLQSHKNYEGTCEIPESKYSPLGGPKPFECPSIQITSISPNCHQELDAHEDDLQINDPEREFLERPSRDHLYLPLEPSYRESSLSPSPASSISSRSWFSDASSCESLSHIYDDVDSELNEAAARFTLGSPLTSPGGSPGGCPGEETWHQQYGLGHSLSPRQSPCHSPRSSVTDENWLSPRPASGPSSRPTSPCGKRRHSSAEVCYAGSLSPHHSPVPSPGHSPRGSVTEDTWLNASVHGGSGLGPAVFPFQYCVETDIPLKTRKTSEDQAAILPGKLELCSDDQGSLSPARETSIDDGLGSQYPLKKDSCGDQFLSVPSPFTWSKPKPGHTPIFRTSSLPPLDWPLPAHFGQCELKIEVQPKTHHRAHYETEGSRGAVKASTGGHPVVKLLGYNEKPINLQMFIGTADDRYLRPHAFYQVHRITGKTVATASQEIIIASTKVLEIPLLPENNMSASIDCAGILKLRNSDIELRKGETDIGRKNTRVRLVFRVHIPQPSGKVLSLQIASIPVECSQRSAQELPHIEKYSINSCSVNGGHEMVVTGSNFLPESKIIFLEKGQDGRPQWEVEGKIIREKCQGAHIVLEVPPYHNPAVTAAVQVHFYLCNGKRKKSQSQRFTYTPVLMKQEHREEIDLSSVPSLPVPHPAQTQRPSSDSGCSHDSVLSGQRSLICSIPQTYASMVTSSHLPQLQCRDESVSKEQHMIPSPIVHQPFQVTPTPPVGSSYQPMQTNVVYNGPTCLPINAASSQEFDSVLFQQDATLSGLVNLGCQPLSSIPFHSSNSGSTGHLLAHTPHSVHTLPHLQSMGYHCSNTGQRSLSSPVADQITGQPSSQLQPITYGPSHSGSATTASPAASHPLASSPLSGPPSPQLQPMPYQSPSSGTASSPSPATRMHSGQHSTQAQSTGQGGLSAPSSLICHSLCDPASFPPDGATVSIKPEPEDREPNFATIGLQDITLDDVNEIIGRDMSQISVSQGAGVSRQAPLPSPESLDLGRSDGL
Sequence of UniProt Q9HCE1 (Q9HCE1 whole entry, looked up): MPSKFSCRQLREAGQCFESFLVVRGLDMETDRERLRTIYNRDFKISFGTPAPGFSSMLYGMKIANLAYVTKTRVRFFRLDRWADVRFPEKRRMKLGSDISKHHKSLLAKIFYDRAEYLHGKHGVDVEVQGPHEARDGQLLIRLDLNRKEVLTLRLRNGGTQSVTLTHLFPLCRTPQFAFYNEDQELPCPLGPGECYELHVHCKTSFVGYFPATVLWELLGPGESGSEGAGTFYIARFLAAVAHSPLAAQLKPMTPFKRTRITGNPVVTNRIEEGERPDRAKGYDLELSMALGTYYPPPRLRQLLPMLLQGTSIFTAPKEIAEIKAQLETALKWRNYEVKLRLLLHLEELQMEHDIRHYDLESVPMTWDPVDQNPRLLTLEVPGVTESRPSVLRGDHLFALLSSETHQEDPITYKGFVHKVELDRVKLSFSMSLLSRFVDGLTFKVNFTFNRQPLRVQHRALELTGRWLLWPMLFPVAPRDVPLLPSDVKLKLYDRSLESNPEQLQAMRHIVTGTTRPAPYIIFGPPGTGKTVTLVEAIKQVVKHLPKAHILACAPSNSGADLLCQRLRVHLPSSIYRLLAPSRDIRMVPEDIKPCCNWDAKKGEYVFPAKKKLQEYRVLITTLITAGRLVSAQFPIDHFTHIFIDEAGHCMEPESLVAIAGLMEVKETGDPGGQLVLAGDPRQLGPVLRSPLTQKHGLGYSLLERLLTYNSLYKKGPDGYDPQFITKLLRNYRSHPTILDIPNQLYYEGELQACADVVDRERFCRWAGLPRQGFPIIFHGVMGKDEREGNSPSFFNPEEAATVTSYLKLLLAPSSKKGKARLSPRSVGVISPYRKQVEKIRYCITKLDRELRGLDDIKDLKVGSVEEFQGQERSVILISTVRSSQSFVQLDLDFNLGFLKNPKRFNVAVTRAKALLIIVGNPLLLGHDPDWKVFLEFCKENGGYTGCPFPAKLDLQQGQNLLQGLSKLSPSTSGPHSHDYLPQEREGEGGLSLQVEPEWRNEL
Sequence of UniProt Q9NR45 (Q9NR45 whole entry, looked up): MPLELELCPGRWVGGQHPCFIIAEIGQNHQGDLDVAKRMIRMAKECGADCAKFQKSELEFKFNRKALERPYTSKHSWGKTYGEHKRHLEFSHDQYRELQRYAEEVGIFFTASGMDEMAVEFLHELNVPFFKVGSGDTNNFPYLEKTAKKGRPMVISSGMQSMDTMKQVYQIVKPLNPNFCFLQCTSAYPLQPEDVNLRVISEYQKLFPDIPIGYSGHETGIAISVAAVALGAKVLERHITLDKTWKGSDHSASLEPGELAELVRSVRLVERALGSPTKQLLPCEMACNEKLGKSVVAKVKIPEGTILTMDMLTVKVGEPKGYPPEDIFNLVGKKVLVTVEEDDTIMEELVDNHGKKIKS
Sequence of UniProt Q16621 (Q16621 whole entry, looked up): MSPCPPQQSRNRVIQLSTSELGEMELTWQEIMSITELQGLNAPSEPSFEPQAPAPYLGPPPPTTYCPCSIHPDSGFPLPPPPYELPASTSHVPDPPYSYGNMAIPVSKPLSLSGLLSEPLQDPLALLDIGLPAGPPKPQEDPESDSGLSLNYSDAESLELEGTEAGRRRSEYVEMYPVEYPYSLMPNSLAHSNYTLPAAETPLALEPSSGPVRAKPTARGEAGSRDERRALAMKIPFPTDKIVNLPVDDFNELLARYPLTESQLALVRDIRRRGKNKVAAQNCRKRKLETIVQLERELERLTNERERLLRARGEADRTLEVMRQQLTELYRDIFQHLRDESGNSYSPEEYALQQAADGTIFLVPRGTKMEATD
Sequence of UniProt O15118 (O15118 whole entry, looked up): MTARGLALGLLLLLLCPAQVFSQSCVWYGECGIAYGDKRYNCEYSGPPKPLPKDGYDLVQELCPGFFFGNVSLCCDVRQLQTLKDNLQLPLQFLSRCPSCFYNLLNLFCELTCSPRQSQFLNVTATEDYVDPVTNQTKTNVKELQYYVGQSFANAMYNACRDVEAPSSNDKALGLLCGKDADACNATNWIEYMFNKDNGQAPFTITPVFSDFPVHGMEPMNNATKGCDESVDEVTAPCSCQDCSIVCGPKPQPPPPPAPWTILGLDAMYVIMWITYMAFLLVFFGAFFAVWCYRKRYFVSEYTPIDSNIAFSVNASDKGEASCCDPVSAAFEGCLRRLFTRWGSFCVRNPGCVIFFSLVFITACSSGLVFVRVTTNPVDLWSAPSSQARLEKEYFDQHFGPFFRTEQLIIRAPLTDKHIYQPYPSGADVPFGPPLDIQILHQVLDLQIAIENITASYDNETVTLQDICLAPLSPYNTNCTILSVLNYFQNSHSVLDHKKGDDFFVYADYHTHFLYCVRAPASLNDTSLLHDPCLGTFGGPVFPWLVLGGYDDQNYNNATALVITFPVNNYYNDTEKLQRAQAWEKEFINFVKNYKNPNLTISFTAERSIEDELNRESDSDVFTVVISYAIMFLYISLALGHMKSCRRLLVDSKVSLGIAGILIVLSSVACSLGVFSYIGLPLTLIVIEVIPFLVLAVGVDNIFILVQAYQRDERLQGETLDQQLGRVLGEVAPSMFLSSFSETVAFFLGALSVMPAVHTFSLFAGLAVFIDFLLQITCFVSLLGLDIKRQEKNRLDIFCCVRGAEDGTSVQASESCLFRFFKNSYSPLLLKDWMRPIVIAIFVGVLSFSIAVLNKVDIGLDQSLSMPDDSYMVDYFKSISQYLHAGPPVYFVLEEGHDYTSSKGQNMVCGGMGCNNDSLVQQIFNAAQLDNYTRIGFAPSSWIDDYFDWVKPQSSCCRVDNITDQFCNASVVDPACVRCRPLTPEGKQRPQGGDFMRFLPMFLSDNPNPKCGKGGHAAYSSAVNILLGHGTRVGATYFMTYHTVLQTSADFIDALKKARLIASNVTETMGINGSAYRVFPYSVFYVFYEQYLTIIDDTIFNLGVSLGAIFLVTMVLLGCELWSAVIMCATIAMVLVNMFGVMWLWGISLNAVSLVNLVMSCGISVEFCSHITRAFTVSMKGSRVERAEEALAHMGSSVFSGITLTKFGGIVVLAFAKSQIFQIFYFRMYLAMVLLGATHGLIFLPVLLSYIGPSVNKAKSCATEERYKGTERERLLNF

Row | Target | log2 fold change (erlotinib) | log2 fold change [1] | log2 fold change [2] | log2 fold change [3] | log2 fold change [4] | log2 fold change [5] | log2 fold change [6] | log2 fold change [7] | log2 fold change [8] | log2 fold change [9]
1 | NUP210 (UniProt Q8TEM1) | 0.021 | 0.004 | 0.06 | -0.004 | 0.011 | 0.015 | -0.018 | -0.186 | -0.009 | 0.012
2 | NCOR1 (UniProt O75376) | -0.057 | 0.021 | -0.034 | 0.041 | 0.08 | 0.026 | 0.044 | -0.21 | -0.055 | -0.051
3 | NDFIP1 (UniProt Q9BT67) | -0.066 | 0.07 | -0.046 | 0.077 | -0.244 | 0.046 | 0.005 | 0.122 | -0.234 | -0.168
4 | NDUFA6 (UniProt P56556) | 0.014 | 0.133 | 0.11 | -0.015 | -0.045 | 0.002 | 0.104 | 0.042 | -0.031 | -0.008
5 | MRPL47 (UniProt Q9HD33) | -0.189 | -0.107 | -0.098 | 0.096 | -0.002 | -0.047 | -0.012 | 0.094 | -0.004 | -0.273
6 | NACC1 (UniProt Q96RE7) | 0.134 | 0.242 | 0.065 | -0.034 | -0.017 | 0.05 | -0.02 | -0.08 | -0.059 | -0.01
7 | MT-ND4 (UniProt P03905) | 0.152 | -0.077 | 0.053 | -0.028 | -0.026 | 0.044 | -0.009 | 0.078 | -0.007 | -0.036
8 | NMD3 (UniProt Q96D46) | 0.025 | 0.011 | 0.052 | 0.023 | 0.009 | -0.02 | 0.05 | 0.013 | 0.064 | -0.281 (active)
9 | OGFOD1 (UniProt Q8N543) | 0.043 | -0.18 | 0.02 | 0.007 | 0.015 | 0.11 | -0.01 | 0.014 | 0.007 | 0.03
10 | MTFR1L (UniProt Q9H019) | -0.002 | -0.013 | -0.202 | 0.064 | -0.001 | -0.03 | 0.077 | 0.13 | 0.036 | -0.027
11 | MT-ND1 (UniProt P03886) | -0.075 | 0.031 | -0.028 | 0.097 | -0.005 | 0.032 | 0.053 | 0.12 | -0.187 | 0.018
12 | MYH10 isoform 3 (UniProt P35580) | -0.002 | 0.043 | 0.089 | -0.032 | 0.006 | 0.01 | 0.034 | 0.021 | 0.015 | -0.024
13 | NPC1 (UniProt O15118) | 0.027 | -0.033 | -0.004 | 0.025 | -0.01 | 0.028 | 0.011 | -0.027 | 0.058 | 0.069
14 | NDUFS7 (UniProt O75251) | 0.129 | -0.011 | 0.039 | -0.011 | 0.062 | 0.038 | -0.052 | 0.035 | 0.045 | 0.011
15 | NUDT1 (UniProt P36639) | 0.164 | -0.018 | 0.135 | -0.068 | 0 | -0.032 | 0.055 | 0.187 | -0.009 | 1.01 (active)
16 | NR2C2 isoform 2 (UniProt P49116) | -0.001 | -0.067 | -0.011 | 0.006 | 0.019 | -0.039 | -0.003 | -0.091 | 0.074 | 0.007
17 | NFATC2 (UniProt Q13469) | -0.049 | 0.147 | -0.002 | 0.012 | 0.04 | -0.132 | 0.053 | -0.109 | -0.201 | 0.007
18 | NANS (UniProt Q9NR45) | -0.016 | 0.031 | 0.066 | -0.022 | 0.028 | 0.023 | 0.036 | 0.02 | 0.016 | 0.022
19 | NDUFS8 (UniProt O00217) | 0.015 | 0.045 | 0.023 | 0.033 | 0.039 | 0.027 | 0.029 | 0.007 | 0.014 | 0.035
20 | MRPS21 (UniProt P82921) | 0.014 | -0.04 | -0.096 | 0.042 | -0.241 | -0.138 | -0.019 | 0.297 | -0.091 | -0.07
21 | MRPS25 (UniProt P82663) | -0.069 | -0.023 | -0.022 | 0.084 | -0.048 | 0 | 0.083 | 0.061 | -0.036 | -0.068
22 | NFE2 (UniProt Q16621) | 0.009 | 0.005 | -0.025 | -0.001 | -0.002 | 0.158 | -0.012 | -0.009 | -0.02 | -0.019
23 | NDUFB8 (UniProt O95169) | -0.026 | -0.047 | 0.129 | 0.005 | 0.033 | 0.087 | -0.026 | 0.07 | -0.008 | 0.06
24 | MOV10 (UniProt Q9HCE1) | -0.103 | -0.062 | -0.242 | 0.026 | -0.002 | 0.049 | -0.049 | -0.054 | 0.04 | -0.158
25 | NMU (UniProt P48645) | -0.003 | 0.072 | -0.02 | 0.063 | -0.123 | 0.094 | -0.129 | -0.018 | 0.025 | 0.133
26 | MYH11 isoform 2 (UniProt P35749) | 0.046 | -0.081 | 0.096 | 0.02 | 0.032 | 0.018 | -0.026 | 0.036 | -0.046 | 0.028
27 | PAAF1 (UniProt Q9BRP4) | 0.038 | 0.032 | 0.097 | 0.068 | -0.009 | 0.009 | 0.027 | 0 | 0.003 | 0.009
28 | NME1 isoform 2 (UniProt P15531) | 0.034 | -0.015 | 0.038 | 0.092 | 0.063 | -0.05 | -0.048 | -0.001 | 0.032 | 0.074
29 | MND1 (UniProt Q9BWT6) | -0.068 | 0.034 | -0.003 | -0.002 | -0.011 | 0.015 | -0.019 | 0.009 | -0.081 | -0.017
30 | NFATC3 (UniProt Q12968) | 0.121 | 0.197 | 0.024 | 0 | 0.039 | -0.013 | -0.019 | -0.101 | -0.01 | -0.027
